# Laboratory results taken from PubChem BioAssay.
# For some of these results: Potency and affinity values are given separately. Activity calls are given as the source filed them.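 Rule for the calls, unless noted: active = primary screen inhibitor hit that blocks the TRPC4 channel at some tested dose, yielding a dose curve; inactive = the rest.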
# Legend:
# [1] = test system: TRPC4 beta (transient receptor potential cation channel C4), mouse; test: activators of mouse TRPC4 channel, confirmation, cell-based, Fluo4 calcium, HEK293 TRPC4beta/mu-opioid, duplicates, 10 µM (AID 2426;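 active = fluorescence ratio normalized to control raised more than 50% in primary screen plus both repeat runs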); conditions: Fluo4 calcium fluorescence, at 10 µM; hits give high values
# [2] = test system: transient receptor potential cation channel C4 beta (TRPC4), mouse; test: activators of mouse TRPC4 channel, confirmation, cell-based, second round, Fluo4, HEK293 TRPC4beta/mu-opioid, 1 µM (AID 2461;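 active = primary screen active and over 50% activation in each of two duplicate runs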); conditions: Fluo4 calcium fluorescence, at 1 µM; hits give high values
# [3] = test system: TRPC4 (transient receptor potential cation channel C4 beta), mouse; test: positive allosteric modulators of mouse TRPC4, confirmation, cell-based, second round, Fluo-4, HEK293 TRPC4beta/mu-opioid, 1 µM (AID 2554;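 active = primary screen hit whose fluorescence ratio, in both repeats, exceeds the weak agonist control mean by 3 SD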); conditions: DAMGO EC20, Fluo-4 calcium flux, at 1 µM; hits give high values
# [4] = test system: TRPC4 beta (transient receptor potential cation channel C4), mouse; test: positive allosteric modulators of mouse TRPC4, confirmation, cell-based, Fluo-4, HEK293 TRPC4beta/mu-opioid (AID 2555;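 active = primary screen hit whose calcium fluorescence ratio, in both repeats, exceeds the weak agonist control mean by 3 SD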); conditions: DAMGO EC20, Fluo-4 calcium flux, at 10 µM; hits give high values
# [5] = target: Short transient receptor potential channel 4 (Mus musculus) (UniProt Q9QUQ5); test: inhibitors of mouse TRPC4 channel, confirmation, cell-based, Fluo4, HEK293 TRPC4beta/mu-opioid (AID 2636;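 active = calcium signal cut by more than 3 SD below the full-agonist control yet still positive, in both repeats and the earlier primary screen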); conditions: DAMGO, Fluo4 calcium flux, at 10 µM; hits give high values
# [6] = target: Short transient receptor potential channel 4 (Mus musculus) (UniProt Q9QUQ5); test: inhibitors of mouse TRPC4 channel, confirmation, cell-based, second round, Fluo4, HEK293 TRPC4beta/mu-opioid, 1 µM (AID 2637;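 active = calcium signal ratio cut to more than 3 SD under the fully stimulated control mean yet still positive, in both repeats and the primary screen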); conditions: Fluo4 calcium flux, DAMGO, at 1 µM; hits give high values
# [7] = target: Short transient receptor potential channel 4 (Mus musculus) (UniProt Q9QUQ5); test: mouse TRPC4 channel activators, dose response, cell-based, HEK293 TRPC4/mu-opioid, Fluo-4 calcium (AID 434937;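 active = primary screen activator hit with a dose response curve and TRPC4 channel activation at any tested dose; inactive = no activation, no dose response, or not a primary hit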)
# [8] = target: Short transient receptor potential channel 4 (Mus musculus) (UniProt Q9QUQ5); test: TRPC4 positive allosteric modulators, dose response, cell-based, HEK293 TRPC4/mu-opioid, Fluo-4 calcium, EC20 DAMGO (AID 434941;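 active = earlier screen potentiator hit that boosts the TRPC4 ion channel at some dose, with a dose response; inactive = no potentiation, no dose response, or not a prior hit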;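 note: calcium entry triggered by an EC20 dose of DAMGO at the co-expressed mu-opioid receptor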)
# [9] = target: Short transient receptor potential channel 4 (Mus musculus) (UniProt Q9QUQ5); test: mouse TRPC4 channel inhibitors, dose response, cell-based, HEK293 TRPC4/mu-opioid, Fluo-4 calcium (AID 434942)
# [10] = target: Short transient receptor potential channel 6 (Mus musculus) (UniProt Q61143); test: inhibition of mouse TRPC6 channel, confirmation, selectivity assay for TRPC4 inhibitor project, cell-based, HEK293, membrane potential dye, duplicate (AID 434948;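 active = active in primary screen and both duplicates, each dropping signal beyond three positive-control SD with fluorescence still positive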); conditions: HEK293 TRPC6, membrane potential dye fluorescence, at 10 µM, stimulated with maximal-effect acetylcholine; hits give high values
# [11] = target: Short transient receptor potential channel 6 (Mus musculus) (UniProt Q61143); test: activation of mouse TRPC6 channel, confirmation, selectivity assay for TRPC4 activator project, cell-based, HEK293, membrane potential dye, duplicate (AID 434950;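 active = membrane potential signal rise above negative control mean plus 3 SD in both duplicates, also active in the earlier TRPC4 screen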); conditions: HEK293 TRPC6, membrane potential fluorescence, at 10 µM; hits give high values
# [12] = target: Short transient receptor potential channel 6 (Mus musculus) (UniProt Q61143); test: TRPC6 potentiation by TRPC4 potentiator hits, confirmation, selectivity assay for TRPC4 potentiator project, HEK293 cells, membrane potential dye, duplicate (AID 434952;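 active = compound raising the membrane signal above positive-control mean plus 3 SD in both repeats, and a primary screen hit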); conditions: HEK293 TRPC6, membrane potential dye fluorescence, at 10 µM, maximal acetylcholine added after compound; hits give high values
# [13] = target: Short transient receptor potential channel 4 (Mus musculus) (UniProt Q9QUQ5); test: calcium flux activators in TRPC4/5HT1a cells, counter-screen for TRPC4 activator project, cell-based, second counter screen, HEK293 TRPC4/5HT1a, Fluo-4 (AID 434977;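 active = calcium signal rise above buffer-control mean plus 5 SD in both duplicates, and also a hit in the primary screen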); conditions: Fluo-4 calcium flux, at 10 µM; hits give high values
# [14] = calcium flux inhibitors in TRPC4/5HT1a cells, confirmation, counter-screen for TRPC4 inhibitor project, cell-based, second counter screen, HEK293 TRPC4/5HT1a, Fluo-4 (AID 434978;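 active = primary screen active whose calcium signal fell more than 3 SD beyond the full-serotonin control mean in both duplicate plates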;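 note: serotonin given first at submaximal then at maximal dose after compound preincubation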); conditions: Fluo-4 calcium flux, at 10 µM, serotonin added to trigger calcium flux; hits give high values
# [15] = test system: TRPC4 (mouse), co-expressed with 5HT1a in HEK293; test: calcium flux potentiators in TRPC4/5HT1a cells, confirmation, counter-screen for TRPC4 potentiator project, cell-based, second counter screen, HEK293 TRPC4/5HT1a, Fluo-4 (AID 434979;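 active = signal rise over 3 SD above mean of control wells given weak agonist, in both repeats and first screen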); conditions: Fluo-4 calcium flux, at 10 µM, serotonin added at its EC20 dose; hits give high values
# [16] = calcium flux activation in mu-opioid HEK293 cells, confirmation, counter-screen for TRPC4 activator project, cell-based, HEK293 mu-opioid receptor line (AID 449723;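 active = hit in primary screen, with calcium signal over 5 SD above buffer well mean in both duplicates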;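 note: counter screen cells carry the mu-opioid receptor alone and lack TRPC4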); conditions: Fluo-4 calcium fluorescence, at 10 µM; hits give high values
# [17] = calcium flux enhancement in mu-opioid HEK293 cells, confirmation, counter-screen for TRPC4 allosteric potentiator project, cell-based, HEK293 mu-opioid receptor line (AID 449724;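 active = calcium signal rise more than 3 SD above the low-dose agonist control mean, in both duplicate plates and the primary screen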); conditions: Fluo-4 calcium flux, at 10 µM, compound added before EC20 DAMGO stimulus; hits give high values
# Short transient receptor potential channel 4 (Mus musculus), sequence (Q9QUQ5 whole entry, looked up): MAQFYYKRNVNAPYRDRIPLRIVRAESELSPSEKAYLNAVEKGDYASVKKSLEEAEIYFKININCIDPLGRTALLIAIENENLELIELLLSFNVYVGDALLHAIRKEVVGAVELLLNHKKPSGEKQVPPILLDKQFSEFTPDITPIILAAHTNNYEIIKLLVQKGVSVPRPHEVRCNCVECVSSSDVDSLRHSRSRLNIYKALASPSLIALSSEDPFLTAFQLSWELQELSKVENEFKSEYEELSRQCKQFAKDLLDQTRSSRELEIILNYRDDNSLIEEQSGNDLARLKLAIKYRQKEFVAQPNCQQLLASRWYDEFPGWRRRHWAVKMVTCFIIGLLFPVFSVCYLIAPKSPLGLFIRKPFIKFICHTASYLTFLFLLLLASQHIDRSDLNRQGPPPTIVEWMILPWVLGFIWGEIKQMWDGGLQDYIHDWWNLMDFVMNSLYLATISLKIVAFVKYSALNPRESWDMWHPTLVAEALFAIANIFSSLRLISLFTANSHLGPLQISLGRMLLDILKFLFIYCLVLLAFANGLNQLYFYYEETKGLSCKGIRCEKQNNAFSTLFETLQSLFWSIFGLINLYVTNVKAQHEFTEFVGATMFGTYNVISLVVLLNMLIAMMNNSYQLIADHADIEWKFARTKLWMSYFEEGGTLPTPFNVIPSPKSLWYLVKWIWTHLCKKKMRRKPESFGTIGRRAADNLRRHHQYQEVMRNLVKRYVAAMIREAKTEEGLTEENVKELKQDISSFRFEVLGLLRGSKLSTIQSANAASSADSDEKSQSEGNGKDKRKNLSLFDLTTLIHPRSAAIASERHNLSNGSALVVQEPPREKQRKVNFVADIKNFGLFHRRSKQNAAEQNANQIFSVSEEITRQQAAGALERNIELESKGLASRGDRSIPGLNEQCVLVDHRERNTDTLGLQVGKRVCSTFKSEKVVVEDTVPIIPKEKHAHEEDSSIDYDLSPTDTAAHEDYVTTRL
# Short transient receptor potential channel 6 (Mus musculus), sequence (Q61143 whole entry, looked up): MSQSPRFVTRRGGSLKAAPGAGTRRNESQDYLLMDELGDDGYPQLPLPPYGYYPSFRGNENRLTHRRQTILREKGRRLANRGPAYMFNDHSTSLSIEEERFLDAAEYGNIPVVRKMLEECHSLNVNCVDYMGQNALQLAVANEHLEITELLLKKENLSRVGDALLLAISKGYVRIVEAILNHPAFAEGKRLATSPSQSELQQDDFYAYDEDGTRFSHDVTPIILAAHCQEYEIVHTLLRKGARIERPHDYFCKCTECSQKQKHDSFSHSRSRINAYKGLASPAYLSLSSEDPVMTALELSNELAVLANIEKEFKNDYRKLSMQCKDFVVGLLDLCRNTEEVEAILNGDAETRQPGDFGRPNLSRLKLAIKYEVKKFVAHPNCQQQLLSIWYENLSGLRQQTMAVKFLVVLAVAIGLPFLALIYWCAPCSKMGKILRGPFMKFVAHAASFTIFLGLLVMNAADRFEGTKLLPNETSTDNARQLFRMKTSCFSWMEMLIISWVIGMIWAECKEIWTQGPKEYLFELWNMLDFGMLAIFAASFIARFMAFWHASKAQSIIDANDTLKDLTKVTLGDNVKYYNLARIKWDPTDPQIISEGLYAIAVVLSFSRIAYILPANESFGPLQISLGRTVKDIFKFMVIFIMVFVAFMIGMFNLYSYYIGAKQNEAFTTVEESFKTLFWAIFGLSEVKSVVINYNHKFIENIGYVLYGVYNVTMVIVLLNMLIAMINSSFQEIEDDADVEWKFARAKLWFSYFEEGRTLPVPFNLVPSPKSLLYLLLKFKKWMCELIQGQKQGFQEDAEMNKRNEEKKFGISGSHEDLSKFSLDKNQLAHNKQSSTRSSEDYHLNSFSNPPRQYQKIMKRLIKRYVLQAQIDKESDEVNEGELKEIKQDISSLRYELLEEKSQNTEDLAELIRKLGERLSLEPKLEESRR
smiles,measurement,setting,value
COc1ccc(NS(=O)(=O)c2cccc(C(=O)N3CCN(Cc4cc(OC)ccc4OC)CC3)c2)cc1,outcome,[1],inactive
same,outcome,[2],inactive
same,outcome,[3],inactive
same,outcome,[4],inactive
same,outcome,[5],inactive
same,outcome,[6],inactive
same,outcome,[7],inactive
same,outcome,[8],inactive
same,outcome,[9],inactive
same,outcome,[10],inactive
same,outcome,[11],inactive
same,outcome,[12],inactive
same,outcome,[13],inactive
same,outcome,[14],inactive
same,outcome,[15],inactive
same,outcome,[16],inactive
same,outcome,[17],inactive
Cn1c(C(=O)N[C@@H](C(=O)O)c2ccccc2)cc2cc(Cl)ccc21,outcome,[1],inactive
same,outcome,[2],inactive
same,outcome,[3],inactive
same,outcome,[4],inactive
same,outcome,[5],inactive
same,outcome,[6],inactive
same,outcome,[7],inactive
same,outcome,[8],inactive
same,outcome,[9],inactive
same,outcome,[10],inactive
same,outcome,[11],inactive
same,outcome,[12],inactive
same,outcome,[13],inactive
same,outcome,[14],inactive
same,outcome,[15],inactive
same,outcome,[16],inactive
same,outcome,[17],inactive
CC(NC(=O)c1ccccc1NC(=O)CN1CCc2ccccc2C1)c1ccccc1 (centres undefined),outcome,[1],inactive
same,outcome,[2],inactive
same,outcome,[3],inactive
same,outcome,[4],inactive
same,outcome,[5],inactive
same,outcome,[6],inactive
same,outcome,[7],inactive
same,outcome,[8],inactive
same,outcome,[9],inactive
same,outcome,[10],inactive
same,outcome,[11],inactive
same,outcome,[12],inactive
same,outcome,[13],inactive
same,outcome,[14],inactive
same,potentiation,[15],20.3% (active)
same,outcome,[16],inactive
same,outcome,[17],inactive
Cn1c(=O)c2c(nc(CN3CCc4ccccc4C3)n2Cc2ccccc2)n(C)c1=O,outcome,[1],inactive
same,outcome,[2],inactive
same,potentiation,[3],40% (active)
same,outcome,[4],inactive
same,outcome,[5],inactive
same,outcome,[6],inactive
same,outcome,[7],inactive
same,outcome,[8],inactive
same,outcome,[9],inactive
same,outcome,[10],inactive
same,outcome,[11],inactive
same,outcome,[12],inactive
same,outcome,[13],inactive
same,outcome,[14],inactive
same,potentiation,[15],97.6% (active)
same,outcome,[16],inactive
same,outcome,[17],inactive
C1CCN(c2nc(N3CCCCC3)nc(N3CCNCC3)n2)CC1,outcome,[1],inactive
same,outcome,[2],inactive
same,outcome,[3],inactive
same,outcome,[4],inactive
same,outcome,[5],inactive
same,outcome,[6],inactive
same,outcome,[7],inactive
same,outcome,[8],inactive
same,outcome,[9],inactive
same,outcome,[10],inactive
same,outcome,[11],inactive
same,outcome,[12],inactive
same,outcome,[13],inactive
same,outcome,[14],inactive
same,potentiation,[15],8.18% (active)
same,outcome,[16],inactive
same,outcome,[17],inactive
CCc1ccc(Nc2n[n+](-c3ccccc3)c(/C=C/c3ccccc3)s2)cc1,outcome,[1],inactive
same,outcome,[2],inactive
same,outcome,[3],inactive
same,potentiation,[4],14% (active)
same,outcome,[5],inactive
same,outcome,[6],inactive
same,outcome,[7],inactive
same,outcome,[8],inactive
same,outcome,[9],inactive
same,outcome,[10],inactive
same,outcome,[11],inactive
same,outcome,[12],inactive
same,outcome,[13],inactive
same,outcome,[14],inactive
same,potentiation,[15],14.8% (active)
same,outcome,[16],inactive
same,outcome,[17],inactive
CCN1CCCC(OC(=O)c2cc(-c3ccccc3Cl)nc3ccccc23)C1 (centres undefined),outcome,[1],inactive
same,outcome,[2],inactive
same,outcome,[3],inactive
same,outcome,[4],inactive
same,outcome,[5],inactive
same,outcome,[6],inactive
same,outcome,[7],inactive
same,outcome,[8],inactive
same,outcome,[9],inactive
same,outcome,[10],inactive
same,outcome,[11],inactive
same,outcome,[12],inactive
same,outcome,[13],inactive
same,outcome,[14],inactive
same,potentiation,[15],9.46% (active)
same,outcome,[16],inactive
same,outcome,[17],inactive
Cc1cc(Nc2ccc3c(c2)OCCO3)c2ccccc2n1,outcome,[1],inactive
same,outcome,[2],inactive
same,outcome,[3],inactive
same,outcome,[4],inactive
same,outcome,[5],inactive
same,outcome,[6],inactive
same,outcome,[7],inactive
same,outcome,[8],inactive
same,outcome,[9],inactive
same,outcome,[10],inactive
same,outcome,[11],inactive
same,outcome,[12],inactive
same,outcome,[13],inactive
same,outcome,[14],inactive
same,outcome,[15],inactive
same,outcome,[16],inactive
same,outcome,[17],inactive
COc1ccc(Cl)c2sc(N(CCN(C)C)C(=O)CCS(=O)(=O)c3ccc(C)cc3)nc12,outcome,[1],inactive
same,outcome,[2],inactive
same,potentiation,[3],12% (active)
same,outcome,[4],inactive
same,outcome,[5],inactive
same,outcome,[6],inactive
same,outcome,[7],inactive
same,outcome,[8],inactive
same,outcome,[9],inactive
same,outcome,[10],inactive
same,outcome,[11],inactive
same,outcome,[12],inactive
same,outcome,[13],inactive
same,outcome,[14],inactive
same,outcome,[15],inactive
same,outcome,[16],inactive
same,outcome,[17],inactive
CCOC(=O)c1cnc2ccc(Cl)cc2c1NCCN(C)C,outcome,[1],inactive
same,outcome,[2],inactive
same,outcome,[3],inactive
same,outcome,[4],inactive
same,outcome,[5],inactive
same,outcome,[6],inactive
same,outcome,[7],inactive
same,outcome,[8],inactive
same,outcome,[9],inactive
same,outcome,[10],inactive
same,outcome,[11],inactive
same,outcome,[12],inactive
same,outcome,[13],inactive
same,outcome,[14],inactive
same,outcome,[15],inactive
same,outcome,[16],inactive
same,outcome,[17],inactive
CCCCN1CCc2c1nc1ccc(Br)cc1c2N,outcome,[1],inactive
same,outcome,[2],inactive
same,outcome,[3],inactive
same,outcome,[4],inactive
same,outcome,[5],inactive
same,outcome,[6],inactive
same,outcome,[7],inactive
same,outcome,[8],inactive
same,outcome,[9],inactive
same,outcome,[10],inactive
same,outcome,[11],inactive
same,outcome,[12],inactive
same,outcome,[13],inactive
same,outcome,[14],inactive
same,outcome,[15],inactive
same,outcome,[16],inactive
same,outcome,[17],inactive
COc1ccc(OCCN(C)Cc2c(O)ccc3ccccc23)cc1,outcome,[1],inactive
same,outcome,[2],inactive
same,outcome,[3],inactive
same,outcome,[4],inactive
same,outcome,[5],inactive
same,outcome,[6],inactive
same,outcome,[7],inactive
same,outcome,[8],inactive
same,outcome,[9],inactive
same,outcome,[10],inactive
same,outcome,[11],inactive
same,outcome,[12],inactive
same,outcome,[13],inactive
same,outcome,[14],inactive
same,outcome,[15],inactive
same,outcome,[16],inactive
same,outcome,[17],inactive
O=C(COC(=O)c1ccccn1)Nc1nc(-c2ccccc2)cs1,outcome,[1],inactive
same,outcome,[2],inactive
same,outcome,[3],inactive
same,outcome,[4],inactive
same,outcome,[5],inactive
same,outcome,[6],inactive
same,outcome,[7],inactive
same,outcome,[8],inactive
same,outcome,[9],inactive
same,outcome,[10],inactive
same,outcome,[11],inactive
same,outcome,[12],inactive
same,outcome,[13],inactive
same,outcome,[14],inactive
same,outcome,[15],inactive
same,outcome,[16],inactive
same,outcome,[17],inactive
CC(=O)Oc1c(C)cc(O)c2ccccc12,outcome,[1],inactive
same,outcome,[2],inactive
same,outcome,[3],inactive
same,outcome,[4],inactive
same,outcome,[5],inactive
same,outcome,[6],inactive
same,outcome,[7],inactive
same,outcome,[8],inactive
same,outcome,[9],inactive
same,outcome,[10],inactive
same,outcome,[11],inactive
same,outcome,[12],inactive
same,outcome,[13],inactive
same,outcome,[14],inactive
same,outcome,[15],inactive
same,outcome,[16],inactive
same,outcome,[17],inactive
CC(C)C(=O)N1CCN(c2ccccc2NC(=O)c2ccco2)CC1,outcome,[1],inactive
same,outcome,[2],inactive
same,outcome,[3],inactive
same,outcome,[4],inactive
same,inhibition,[5],84% (active)
same,outcome,[6],inactive
same,outcome,[7],inactive
same,outcome,[8],inactive
same,outcome,[9],inactive
same,outcome,[10],inactive
same,outcome,[11],inactive
same,outcome,[12],inactive
same,outcome,[13],inactive
same,outcome,[14],inactive
same,outcome,[15],inactive
same,outcome,[16],inactive
same,outcome,[17],inactive
OCCNc1nc(Nc2ccccc2)nc2ccccc12,outcome,[1],inactive
same,outcome,[2],inactive
same,outcome,[3],inactive
same,outcome,[4],inactive
same,outcome,[5],inactive
same,outcome,[6],inactive
same,outcome,[7],inactive
same,outcome,[8],inactive
same,outcome,[9],inactive
same,outcome,[10],inactive
same,outcome,[11],inactive
same,outcome,[12],inactive
same,outcome,[13],inactive
same,outcome,[14],inactive
same,outcome,[15],inactive
same,outcome,[16],inactive
same,outcome,[17],inactive
CN(C)CCCOC(=O)c1ccc(Cl)cc1Cl,outcome,[1],inactive
same,outcome,[2],inactive
same,potentiation,[3],16% (active)
same,potentiation,[4],8% (active)
same,outcome,[5],inactive
same,outcome,[6],inactive
same,outcome,[7],inactive
same,outcome,[8],inactive
same,outcome,[9],inactive
same,outcome,[10],inactive
same,outcome,[11],inactive
same,outcome,[12],inactive
same,outcome,[13],inactive
same,outcome,[14],inactive
same,potentiation,[15],18.3% (active)
same,outcome,[16],inactive
same,outcome,[17],inactive
